Here are results for 54 sequences from PubChem BioAssay AID1347426 (Functional Genomics Laboratory (NCATS/FGL), 2020).

Screen size: about 31,000 sequences; about 1,400 (4.5%) were called active.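 Rule for the calls: active = median seed-adjusted z-score above 1 or below -1; inactive = the rest.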 The sample as a whole holds a higher share of actives than the screen did.

The experiment in a line: Novel Modifiers of Survival Motor Neuron (SMN) Protein: Gene Identification via Genome-wide siRNA Screen.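 Note: luminescence tracks full-length SMN protein made from the SMN2 reporter.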 Particulars: HEK293T SMN2-luciferase reporter, siRNA knockdown, 72 h; actives lie on both sides. The source says: Spinal muscular atrophy (SMA) is the most common neuromuscular autosomal recessive disorder and one of the leading genetic causes of infant death. SMA results from mutations inducing loss of function or deletion in the survival of motor neuron-1 gene (SMN1), leading to deficiency of the survival motor neuron (SMN) protein. Although a second nearly identical gene, SMN2, is retained in humans, its expression primarily produces an aberrantly spliced isoform that is largely unstable and quickly degraded. We performed a genome-wide RNAi screen using a cell-based reporter assay to identify genes and pathways that modulate SMN protein stability. The screen identified over 200 genes that led to the greatest increase or decrease in luciferase expression.
Using HEK293T cells stably expressing a luciferase reporter that combines the promoter and splicing based cassettes in tandem with the major portion of the native SMN2 cDNA with luciferase, we performed a genome-wide RNAi screen to identify modulators of SMN protein levels. Luciferase is expressed when full-length SMN protein is generated with luminescence signal proportional to SMN protein levels. Our luciferase-based reporter assay was used to screen Ambion Silencer Select Human Druggable Genome siRNA library (10418 genes, 3 unique siRNAs per gene) using lipid-based reverse transfection.
Briefly, 1 pmol of each siRNA was spotted to a well of a 384-well plate (Corning, Corning, NY) and 20 microL of serum-free DMEM containing […] of Lipofectamine RNAiMax (Life Technologies, Carlsbad, CA) was then added to each well. Transfected cells were maintained at 37 degrees C in 5% CO2 for 72 hours, 20 microL of ONE-Glo Reagent (Promega) was added to wells for luciferase quantification. Raw luminescence reads were normalized to Ambion(R) Silencer(R) Negative Control #2 siRNA, then log10 transformed. A robust statistical measure of median absolute deviation (MAD) to standardize siRNA activities from each screen. Common Seed Analysis was used to help prioritize clean hits as opposed to those appearing to arise from seed based off-target effects. Candidate modulators were defined as the genes having a MAD score greater than 1.0 or less than -1.0.
(In a reporter assay the amount or activity of a reporter protein is the signal.)
Regarding GAAGGGCUCUUUCACAGCUTT against ADAMTS13, the median seed-adjusted z-score is -0.276 (inactive).

With GAAUUGCUCCACCAGAUAATT against NAALAD2, the median seed-adjusted z-score was -0.00068 (inactive).

Regarding GCUACGGCGUGGACAAGAATT against RELB, the median seed-adjusted z-score was 1.16 (active).

In the case of CGAUGGACUAAGUAAUAUATT against KPNA4, the median seed-adjusted z-score is 0.457 (inactive).

Turning to CCGUAUAUCUGGUGGUUAUTT against PLOD2, the median seed-adjusted z-score is -0.281 (inactive).

As to GCGGCAAUCUUGGGAGUAATT against TMPRSS11B, the median seed-adjusted z-score was -0.545 (inactive).

As for AAAUGCAAUUCAAGCCUUUTT against GFRA1, the median seed-adjusted z-score is 0.125 (inactive).

On to GGCUUUUGAGCAUCCCAAUTT against CDK4, for which the median seed-adjusted z-score was 0.346 (inactive).

Take GUAUCAAUCUUUGCGGAUATT against KL: the median seed-adjusted z-score is -0.267 (inactive).

In the case of CGACAUCAUCAAUAGACGATT against AQR, the median seed-adjusted z-score is -1.56 (active).

As to CCACGUCUAAAGUCCGAAATT against KIF3C, the median seed-adjusted z-score was 0.0126 (inactive).

Take GCUCAUACCUCGGAUGUCATT against GPR31: the median seed-adjusted z-score is -0.0381 (inactive).

Regarding CAGCUGCAAUUCUAGCUAATT against RETSAT, the median seed-adjusted z-score is -1.7 (active).

For the sequence CUUUAUGACUUAGAGUUAATT against BAAT, the median seed-adjusted z-score is 0.641 (inactive).

As to CCUCUUACACUUUUCCGAATT against PECI, the median seed-adjusted z-score is -0.0254 (inactive).

Consider CUACUGGACUGAUCAAGCUTT against CTCFL, for which the median seed-adjusted z-score is -0.362 (inactive).

As to CUACGAUUCUGGUGGAAUATT against TRRAP, the median seed-adjusted z-score was -1.25 (active).

For the sequence GGAUCUCACAGGUUCCGUUTT against LARS2, the median seed-adjusted z-score is 0.25 (inactive).

As for GAAUGCGAUUCACACCUUUTT against CAT, the median seed-adjusted z-score is 0 (inactive).

Turning to CCACAUGACUUAUUAUGCATT against DCN, the median seed-adjusted z-score is 0.326 (inactive).

With CACUAAAUGUGACUCCUGATT against TTC5, the median seed-adjusted z-score is -0.296 (inactive).

As to CCCUCAAGGUACAAACAUUTT against POLD1, the median seed-adjusted z-score is -0.715 (inactive).

On to CAAUAUUAGUUGCUGUAUATT against PPAP2A, for which the median seed-adjusted z-score was 0 (inactive).

With GAAAAUCUAUCAGAACAUUTT against RAB14, the median seed-adjusted z-score is -0.0567 (inactive).

GCAGAAUUACAAGACAAGATT against VWA5A: the median seed-adjusted z-score is 0 (inactive).

Consider CCAAGAUGAGUAUAAAACATT against HRC, for which the median seed-adjusted z-score was 1.06 (active).

CCAUCAUGAUGCUAGCUAUTT against AP3B2: the median seed-adjusted z-score is -2.45 (active).

For GGAGAGACAUCGUCAGCUATT against AGXT, the median seed-adjusted z-score was 0.017 (inactive).

For GUGACUCCGUGUAUACUUATT against GCA, the median seed-adjusted z-score is -0.162 (inactive).

GCAACUCCAGCCUAAUUAATT against ZNF792: the median seed-adjusted z-score is 0 (inactive).

As for UGACUGCGGAUAUAACUGATT against LMAN2, the median seed-adjusted z-score is -0.0921 (inactive).

On to GAUUGACCUGCGUUACGAATT against ADCK2, for which the median seed-adjusted z-score is 0.0823 (inactive).

Regarding CAGUCCCUAUUUCAAAAUATT against PDE6G, the median seed-adjusted z-score is 0.0109 (inactive).

In the case of CCUGGAGAGUUACUUUGAATT against CCL23, the median seed-adjusted z-score is -0.285 (inactive).

As for GUUAUACUGUGAGAUCUAATT against GPR160, the median seed-adjusted z-score was -0.278 (inactive).

Regarding GGAACGGGCUGGAGUUAAATT against FUBP1, the median seed-adjusted z-score was -1.52 (active).

Take CGAGACGUAUUAUAUCUUUTT against COL4A3BP: the median seed-adjusted z-score was 0.0391 (inactive).

In the case of CACAUUAAAGUGUAAAGAATT against PIP3-E, the median seed-adjusted z-score was 0.676 (inactive).

Turning to CCAGAAAACUUGCGAAACATT against RFX4, the median seed-adjusted z-score is -0.0226 (inactive).

Regarding GCCUAGAAUUUGUAUCCCATT against ATXN2, the median seed-adjusted z-score was 0 (inactive).

As for CUGAGACCCUGUUGACUGATT against PGS1, the median seed-adjusted z-score was 1.36 (active).

On to GGCUGACCUGUACCACUUUTT against SH3BP1, for which the median seed-adjusted z-score is -0.225 (inactive).

With GGACCGCUACUCUGAGUAUTT against KCNH6, the median seed-adjusted z-score was 0.424 (inactive).

As to GGGUCCCUAUUAUCCAGCATT against BAT3, the median seed-adjusted z-score was 0.567 (inactive).

Consider GCCUCUUUCUGUCAGCAUUTT against SPAG4, for which the median seed-adjusted z-score is -0.219 (inactive).

Consider GACUGAAUGAUAUGAAAGATT against RHOQ, for which the median seed-adjusted z-score was -0.328 (inactive).

As to GCGACCAACUGAUUGUCGATT against PTPRZ1, the median seed-adjusted z-score is 1.73 (active).

Take CGAAUGCUGAGGCUACAAATT against SLC9A5: the median seed-adjusted z-score is -0.545 (inactive).

As for GAGAUUUGAUGAGAAGAGATT against MMP3, the median seed-adjusted z-score was 0.0592 (inactive).

As to GAGAAGAAGUUCUUAAGGATT against ALKBH8, the median seed-adjusted z-score is -0.487 (inactive).

Regarding GUAGCUUGCUACUCCAGAATT against POLR2D, the median seed-adjusted z-score is -3.79 (active).

For the sequence GCUCAUUGUACAUCUCAGATT against ZNF26, the median seed-adjusted z-score is 0 (inactive).

For the sequence AGUUUGUGAUAUCAUGAGATT against FRMPD2, the median seed-adjusted z-score is -0.329 (inactive).

For UGAAUUUCGUAGUUCCAUATT against CNOT8, the median seed-adjusted z-score was 0.375 (inactive).
